Test results: PubChem BioAssay
Values without a mark were called inactive. Activity calls are given as the source filed them. No stated cut-off is given here; in the data, active means inhibition above about 30%; inactive means the rest.

Tested on: transactivating tegument protein VP16 (Human herpesvirus 1), Gal4-VP16 luciferase reporter
Assay: repression of VP16-driven luciferase reporter – cell-based, luminescence, high throughput, counter-screen for SRC3 inhibitor project (AID 588794)
Conditions: mammalian cells, at 3.6 µM, hits give high values

SMILES | inhibition
CCc1cccc(CC)c1C(OC(C)=O)c1cccnc1 (centres undefined) | -7.1%
CCC1C(=O)NCCN1C(=O)c1ccc2nc(Cc3ccc(OC)cc3)oc2c1 (centres undefined) | -0.9%
O=c1[nH]c(=O)n([C@H]2C[C@H](O)[C@@H](CO)O2)cc1Br | 16.2%
C=CCn1c(SCC(=O)NC2CCCC2)nnc1-c1ccccn1 | -2.97%
Cc1cccc(NC(=O)c2cc(-c3ccccn3)nc3ccccc23)c1C | 8.29%
CC(=O)Nc1ccc(OCC(O)Cn2c3ccccc3c3ccccc32)c(C)c1 (centres undefined) | -0.54%
COc1ccc(C(=O)Nc2ccc(N3CCN(C(=O)c4ccccc4C)CC3)cc2)cc1 | 25.1%
Cc1cc(C)nc(/N=C(\N)Nc2ccc(OCCC(C)C)cc2)n1 | 23.4%
CN(C)S(=O)(=O)c1cccc(-c2nn(-c3ccccc3)cc2/C=C(\C#N)c2nc3ccccc3[nH]2)c1 | -4.19%
O=C(NCc1ccccc1)c1c(Cl)nc(Cl)c(Cl)c1Cl | 21.9%
CN1C/C(=C/c2cccnc2)C(=O)/C(=C/c2cccnc2)C1 | 54.1% (active)
O=C(c1cc2sccc2n1Cc1ccccc1)N1CCN(c2nc3ccccc3s2)CC1 | 35.9% (active)
CCOc1ccc(N(CC)C(=O)Cc2c(C(=O)O)n(C)c3ccccc23)cc1 | 7.58%
CCC(=O)NC(c1cccs1)c1ccc2cccnc2c1O (centres undefined) | 25.9%
O=C(N/N=C/c1c(O)ccc2ccccc12)c1ccc(CO)nc1 | 41.3% (active)
CCOc1cccc(/C=N/NC(=O)c2cc(-c3cccn3C)n[nH]2)c1O | 40% (active)
O=C1c2cccc(NCCNCCO)c2C(=O)c2cccc(NCCNCCO)c21 | 37.6% (active)
CC(C)(C)OC(=O)NCc1ccc(CNC(=O)c2[nH]cnc2C(=O)NC2CCN(C(=O)OC(C)(C)C)CC2)cc1 | -0.72%
O=C(c1ccc(Cl)cc1)C(Cn1cncn1)C(Sc1ccccc1)c1ccccc1 (centres undefined) | 20.1%
Cc1cccc(OCC(=O)NCC(=O)N/N=C/c2ccc(O)cc2O)c1 | 14%

SMILES | inhibition
CCCn1c(N)c(C(=O)CSc2ncc(C(F)(F)F)cc2Cl)c(=O)[nH]c1=O | -5.96%
COc1cc(C2C(C#N)=C(SC)NC3=C2C(=O)CCC3)ccc1O (centres undefined) | 14.7%
COc1ccc(-c2cc(C(=O)N3CCN(c4ncccn4)CC3)c3ccccc3n2)c(OC)c1 | -9.7%
N#CCc1c[nH]c2ccc([N+](=O)[O-])cc12 | 20%
COc1ccc(-c2cc(C(=O)NNC(=S)NC(=O)c3c(-c4ccccc4)noc3C)[nH]n2)cc1 | -3.86%
COc1c(Cl)cc(Cl)cc1/C=C/C(=O)c1ccc(NC(=O)c2cccs2)cc1 | 26.6%
O=C(CSc1nnc(COc2ccc(Cl)cc2)o1)N1CCOCC1 | -7.96%
CCC(=O)NC(c1cccs1)c1cc(Cl)c2cccnc2c1O (centres undefined) | 25.6%
COc1ccc(C(=O)/C=C/c2cc(OC)c(O)c(OC)c2)c(F)c1 | 17.7%
COc1ccc(-n2c(-c3ccc(Br)cc3)c[n+]3c2CCCCC3)cc1 | 16.2%
Cc1cccc(OC(=O)NCCOC(=O)N(O)c2ccc(Cl)cc2)c1 | -5.77%
C#CCOCCOCCOCCNc1nc(N2CCN(C(=O)Cn3cc(CCCN=C(N)N)nn3)CC2)nc(N2CCN(C(=O)[C@H](C)n3cc(CCCN=C(N)N)nn3)CC2)n1 | 0.02%
CCCNc1nc(OC(C(F)(F)F)C(F)(F)F)nc(OC(C(F)(F)F)C(F)(F)F)n1 | -8.01%
C=C(C(=O)c1ccccc1)C(CC(=O)c1ccccc1)c1ccccc1 (centres undefined) | 41.1% (active)
COC(=O)c1ccc(S(=O)(=O)NCc2ccc(S(N)(=O)=O)cc2)o1 | -6.55%
CCc1ccc(CN(C)C(=O)c2cc(COc3cccc4cnccc34)on2)cc1 | 33.7% (active)
Cc1ccc(S(=O)(=O)CCC(=O)N2CCN(c3ccc(Cl)cc3)CC2)cc1 | 2.47%
COc1cc(C(F)(F)F)c(C(=O)N(C)Cc2cc(Cl)cc(Cl)c2)cn1 | -2.09%
Cc1cc(C(C)(C)C)cc(C)c1Cn1c2[n+](c3ccc(C(F)(F)F)cc31)CCCCC2 | 21.3%
